Assay results published in PubChem BioAssay AID493012 (Sanford-Burnham Center for Chemical Genomics, 2011).
The campaign covered roughly 330,000 compounds. About 930 (0.28%) were called active. The sample holds actives, similar compounds and a random draw of the others, so the mix is not that of the screen.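 The calls were made as follows: active = inhibition of at least 40% at 20 µM, with no more than 30% in the related APOBEC3A deaminase screen; inactive = the rest.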

Target: DNA dC->dU-editing enzyme APOBEC-3G (Homo sapiens) (UniProt Q9HC16)
Sequence (Q9HC16 whole entry, looked up): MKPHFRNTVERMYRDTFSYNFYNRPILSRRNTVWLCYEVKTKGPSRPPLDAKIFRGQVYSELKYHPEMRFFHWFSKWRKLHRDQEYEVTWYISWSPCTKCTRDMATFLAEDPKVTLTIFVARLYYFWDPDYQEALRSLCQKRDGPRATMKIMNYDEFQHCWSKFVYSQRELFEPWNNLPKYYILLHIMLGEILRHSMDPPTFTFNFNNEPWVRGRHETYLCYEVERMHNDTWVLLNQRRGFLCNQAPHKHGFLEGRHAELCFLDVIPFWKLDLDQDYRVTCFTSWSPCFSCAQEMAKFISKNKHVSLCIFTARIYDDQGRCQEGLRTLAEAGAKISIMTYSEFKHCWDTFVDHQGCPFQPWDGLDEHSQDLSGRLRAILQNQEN
Test: inhibition of human A3G ssDNA deamination – biochemical, fluorescence, single-stranded DNA substrate, uHTS, primary screen (AID 493012);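 also: plate controls were DMSO wells with A3G for no effect and wells lacking A3G enzyme for full effect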
Details: recombinant A3G, ssDNA deamination FAM/TAMRA fluorescence; at 20 µM; hits give high values

inhibition, inactive:
COc1ccc(C2(C)ON(c3ccccc3C(F)(F)F)C2=O)cc1 (centres undefined) -6.81%
CCC1Sc2ccc(S(=O)(=O)CCC(=O)NCc3cccs3)cc2NC1=O (centres undefined) -2.6%
COC(=O)c1sccc1NC(=O)CC1C(=O)NCCN1C(=O)Nc1ccc(F)cc1F (centres undefined) -4.83%
CC(CN1CCCCC1)OC(=O)c1ccccc1Cl (centres undefined) -6.81%
COc1ccc(C)cc1NC(=O)CCS(=O)(=O)c1cccc2nonc12 -1.32%
COc1ccccc1-n1cn[nH]c1=S -7.32%
COc1cc(C(=S)N2CCOCC2)ccc1O -1.79%
CCOc1ccc(CN2CCN(Cc3ccc4cc(F)ccc4n3)CC2CCO)cc1 (centres undefined) -8.75%
COC(=O)c1cccc(N(C(=O)c2ccco2)C(C(=O)NC2CCCC2)c2ccco2)c1 (centres undefined) 0.606%
CNC(=O)c1sc(Nc2ccc(OCc3ccccc3)cc2)nc1C -1.98%
Cc1ccc(CN2CCN(/N=C/c3ccco3)CC2)c(C)c1 -10.3%
Cn1c(N)cc(-c2ccc(F)cc2)c(C#N)c1=O -8.38%
COc1ccc(/C=N/NC(=O)C(C)N(c2ccc(OC)cc2)S(C)(=O)=O)cc1 (centres undefined) -4.56%
CC(C)(C)NC(=O)Cn1cnc([N+](=O)[O-])n1 -1.06%
CCn1cc(C(=O)N2CC(C)CC(C)C2)c(=O)c2cc(S(=O)(=O)N3CCCC3)ccc21 (centres undefined) -1.06%
CC(C)NC(=O)NC(=O)COC(=O)c1ccc(NC(=O)CC#N)cc1 -1.25%
CN(C)c1ccc(C(CNC(=O)c2ccc(F)cc2)c2c[nH]c3ccccc23)cc1 (centres undefined) -2.56%
CCN(CC)S(=O)(=O)c1cccc(-c2n[nH]c(=S)n2/N=C/c2ccc(C(=O)OC)cc2)c1 -5.7%
CC(C)c1ccc(NC(=O)COC(=O)c2ccc(CN3CCCC3=O)cc2)cc1 -5.19%
COc1ccc(C2=NO[C@@H]3C(=O)N(Cc4ccccc4)C(=O)[C@H]23)cc1OC -9.52%
COc1ccc(CCNC(=O)CS(=O)(=O)Cc2nc(-c3ccc(C)cc3)oc2C)cc1OC -6.41%
O=C(NCC1CCCCC1)c1cc(S(=O)(=O)N2CCCCC2)ccc1N1CCOCC1 -1.87%
C/C=C(/C)C(=O)Nc1cccc(C2=NOC3(C2)C[C@@H](C(N)=O)N(C(=O)C2(C)CC2)C3)c1 (some centres undefined) -16%
COc1ccc(Cc2n[nH]c(=S)n2NC(=O)Nc2ccc(C)cc2)cc1 26.9%
CCOc1ccc(-c2n[nH]c(=S)n2/N=C/c2cc3c(cc2[N+](=O)[O-])OCO3)cc1 1.59%
CC1c2nc3ccccc3n2C(CC(=O)NCCCN2CCOCC2)C(=O)N1Cc1ccccc1 (centres undefined) -9.69%
Cc1nc(Cl)c(C#N)c2c1CCCC2 -4.63%
COc1ccc(Cn2c(=O)sc3ccccc32)cc1OC -9.67%
COc1ccc(CNC(=O)C2CCN(C(=O)c3ccco3)CC2)cc1 -11.5%
O=C(Nc1ccc(-c2ccc3nncn3n2)cc1)C1CCCCC1 -1.63%
COc1ccccc1/C=C/C=N/n1c(-c2ccc(Cl)cc2Cl)n[nH]c1=S -7.26%
CCOc1ccc(-c2cn(S(=O)(=O)c3cccc4nsnc34)nc2N)cc1 0.75%
COc1cc(C2/C(=C(\O)c3ccc4c(c3)CC(C)O4)C(=O)C(=O)N2Cc2ccco2)ccc1O (centres undefined) -3.83%
COc1cccc(NC(=O)c2nn(C34CC5CC(CC(C5)C3)C4)cc2[N+](=O)[O-])c1 0.433%
CCCCn1c(N)c(N(CCOC)C(=O)c2sc3ccccc3c2Cl)c(=O)[nH]c1=O -7.98%
COc1cccc(OCc2nnc3n2N=C(c2ccccc2)C(CC(=O)O)S3)c1 (centres undefined) -9.67%
COc1ccccc1OCC(=O)Nc1c2c(nn1-c1ccc(F)cc1)CS(=O)(=O)C2 -3.56%
COC(=O)COc1ccc(C2NC(=O)NC(C)=C2C(=O)NCc2ccccc2)cc1OC (centres undefined) -1.01%
CC(C)(C)n1nnnc1C(c1ccc2ncccc2c1)N1CCSCC1 (centres undefined) 1.72%
O=C(Nc1ccncc1)Nc1ccc(F)cc1 -2.01%
Cc1[nH]c2ccccc2c1C(=O)CN1CC(C)CC(C)C1 (centres undefined) -4.14%
O=C(COc1cc(Cl)c(Cl)cc1Cl)NC(=O)NC1CCCC1 -1.68%
CCC(=O)Nc1ccc(C(=O)Nc2cc(C)on2)cc1 2.01%
COc1cccc(NC(=O)CSc2nnc(C3CCCCC3)n2N)c1 -9.04%
COc1ccc(C(=O)CC(=O)C(=O)Nc2cc([N+](=O)[O-])ccc2OC)cc1 -6.63%
Cc1ccccc1-n1cc(CNC(=O)C2CCC(=O)N(C3CC3)C2)cn1 (centres undefined) -4.71%
CNS(=O)(=O)c1ccc(NC(=O)Nc2ccc3c(c2)OCO3)cc1 -9.95%
S=c1[nH]nc(-c2ccco2)n1/N=C/c1ccc(Br)s1 17%
S=c1[nH]nc(-c2cccs2)n1/N=C/c1cn(-c2ccccc2)nc1-c1ccc(Cl)cc1 -2.77%
COc1ccc(NC(=O)c2oc3ccc(S(=O)(=O)N4CCOCC4)cc3c2C)cc1 -7.26%
CC(C)NC(=O)NNc1c(Cl)cncc1Cl -7.21%
COc1ccc(C2CC(c3ccccc3)=NN2C(=O)COC(=O)COc2ccccc2)cc1 (centres undefined) -5.97%
CC(Oc1ccc(F)cc1)C(=O)Nc1ccccc1C(=O)NC1CC1 (centres undefined) -11.6%
CCOC(=O)c1ccc(Nc2cc3ccccc3c(=O)[nH]2)cc1 -6.08%
CN(C(=O)c1cccc(NC(=O)Cc2cccc([N+](=O)[O-])c2)c1)C1CCCCC1 -1.19%
C/C(=C(\C#N)C(=O)NCCCN1CCOCC1)N(C)C -7.59%
O=c1cnnc(Nc2ccccc2)[nH]1 -1.93%
COCCN1C(=O)C(=O)/C(=C(/O)c2ccc(S(=O)(=O)N3CCOCC3)cc2)C1c1ccc(O)c(OC)c1 (centres undefined) -1.29%
S=c1[nH]cc(-c2ccc(Cl)cc2)n1-c1ccccc1 -4.18%
O=C(Cn1cnc2cc([N+](=O)[O-])ccc2c1=O)NC(=O)NCc1ccccc1 -6%
CSCCC(NS(=O)(=O)c1ccc(C)cc1)C(=O)NCCc1c[nH]c2ccccc12 (centres undefined) -1.39%
N=c1c2c3c(sc2ncn1CCCN1CCOCC1)CCCCC3 2.15%
COc1c(C(C)C)oc2cc3oc(=O)ccc3cc12 -10.3%
COc1ccc(-n2nc(C(=O)NCC(=O)Nc3cccc(C)n3)c3ccccc3c2=O)cc1 -3.64%
Cc1ccc(S(=O)(=O)CC(=O)Nc2sc(C)c(C)c2C(N)=O)cc1 19.4%
CCn1c(CNS(=O)(=O)c2ccc(Cl)cc2)n[nH]c1=S 30.3%
CCCc1nc2c(c(=O)c3ccccc3n2C)c(=O)n1C1CCCCCC1 2.29%
O=c1[nH]c(=S)[nH]c2[nH]c(=S)[nH]c12 93.2%
COc1cc(C(=O)Nc2ncccc2C)ccc1OCC(=O)N1CCOCC1 -6.99%
Cc1ccc(N2C(=O)CC(Sc3ncn[nH]3)C2=O)cc1 (centres undefined) 28%
CC(C)NC(=O)c1ccc(Sc2ccccc2)c([N+](=O)[O-])c1 -2.3%
Cn1cccc1C(=O)NC(=O)COC(=O)Cc1coc2ccc3ccccc3c12 -8.11%
CCNC(=O)CC1C(=O)N(c2ccc(F)cc2)C(=O)N1CCc1sccc1C (centres undefined) -6.98%
CCc1cccc(NC(=O)C2CCCN(S(=O)(=O)c3ccc4[nH]c(=O)ccc4c3)C2)c1 (centres undefined) -3.15%
C/C=C\C=C\C(=O)N1CC2(CC(c3cccc(NC(=O)/C(C)=C\C)c3)=NO2)C[C@H]1C(N)=O (some centres undefined) -3.46%
O=C(NCC(=O)N1CCCC(C(F)(F)F)C1)c1ccccc1F (centres undefined) -2.23%

inhibition, active:
COc1ccccc1-n1c(-c2cc(-c3ccco3)[nH]n2)n[nH]c1=S 66.2%
CCC(CC)c1nnc(NC(=O)C2CCN(C(=O)c3ccco3)CC2)s1 43.5%
Cc1cc(C)c2c(-c3ccc(F)cc3)c(C#N)c(=O)n(C)c2n1 53.9%
Cc1cccc(-n2c(N)c(C(=O)N3CCN(C)CC3)sc2=S)c1 62.1%
FC(F)(F)C1CCCN(c2nsc3ccccc23)C1 (centres undefined) 72.5%
COCc1c(N)c(C)nc(Cl)c1C#N 66.3%
S=c1[nH]ccn1-c1ccc(Cl)cc1 69.9%
CCOc1ccc(NC(=O)c2ccc(NC(=O)COC(=O)c3ccc(NC(=O)CC#N)cc3)cc2)cc1 66.2%
COc1ccc(OCc2n[nH]c(=S)n2N)cc1 59.6%
S=c1[nH]nc(-c2ccncc2)n1/N=C/c1ccccc1Cl 73.5%
O=C1CC(Sc2ncn[nH]2)C(=O)N1c1ccccc1 (centres undefined) 41.6%
Nc1ccccc1SC(C[N+](=O)[O-])c1ccccc1 (centres undefined) 75.7%
Cc1nc2scc(-c3cccs3)c2c(=O)n1N 42.5%
CCOC(=O)c1sc(=S)n2c1[nH]c(=O)c1ccc(C(=O)OC)cc12 41.3%
CCc1c(C)[nH]c(=S)c(C#N)c1C 40.3%
Fc1ccccc1/C=N/n1c(-c2cccnc2)n[nH]c1=S 47.1%
COc1cccc(C(=O)CC(=O)C(=O)Nc2ccc([N+](=O)[O-])cc2C)c1 51.3%
S=c1[nH]nc(-c2ccco2)n1/N=C/c1ccccc1 44.3%
